# Measured values as given in the supplement of paper PMC8728848.
# This is one part of a sample in which the strongest signals are shown more often than they occur.
# B1: Flo1 (Saccharomyces cerevisiae), P32768 (protein)
# chain: SGATEACLPAGQRKSGMNINFYQYSLKDSSTYSNAAYMAYGYASKTKLGSVGGQTDISIDYNIPCVSSSGTFPCPQEDSYGNWGCKGMGACSNSQGIAYWSTDLFGFYTTPTNVTLEMTGYFLPPQTGSYTFKFATVDDSAILSVGGATAFNCCAQQQPPITSTNFTIDGIKPWGGSLPPNIEGTVYMYAGYYYPMKVVYSNAVSWGTLPISVTLPDGTTVSDDFEGYVYSFDDDLSQSNCTVPDPSNY
# Columns and labels:
# Test in all cases: glycan array binding signal (z-score within array); higher = stronger binding
# Settings in all cases: glycan notation: IUPAC condensed, linker removed
# [1] = target: Fuc(a1-2)Gal(b1-3)GalNAc(b1-4)[Neu5Ac(a2-3)]Gal(b1-4)Glc
# In short: (§1)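 Glycan array binding is given as a within-array Z-score, which can be read as non-binding when negative. The arrays, 3228 of them, came from the Consortium for Functional Glycomics database and were retained only where the protein sequence was available. Z-scores were averaged across arrays of the same protein sequence at different concentrations or buffers and across linkers.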
# [2] = target: Fuc(a1-2)Gal(b1-3)GlcNAc(b1-2)Man(a1-3)[Fuc(a1-2)Gal(b1-3)GlcNAc(b1-2)Man(a1-6)]Man(b1-4)GlcNAc(b1-4)[Fuc(a1-6)]GlcNAc
# In short: as §1
# [3] = target: Fuc(a1-2)Gal(b1-3)[Fuc(a1-4)]GlcNAc(b1-2)Man(a1-3)[Fuc(a1-2)Gal(b1-3)[Fuc(a1-4)]GlcNAc(b1-2)Man(a1-3)]Man(b1-4)GlcNAc(b1-4)GlcNAc
# In short: as §1
# [4] = target: Fuc(a1-2)Gal(b1-3)[Fuc(a1-4)]GlcNAc(b1-2)Man(a1-3)[Fuc(a1-2)Gal(b1-3)[Fuc(a1-4)]GlcNAc(b1-2)Man(a1-6)]Man(b1-4)GlcNAc(b1-4)GlcNAc
# In short: as §1
# [5] = target: Fuc(a1-2)Gal(b1-4)Fuc(a1-3)]GlcNAc(b1-2)Man(a1-3)[Fuc(a1-2)Gal(b1-4)[Fuc(a1-3)]GlcNAc(b1-2)Man(a1-6)]Man(b1-4)GlcNAc(b1-4)GlcNAc
# In short: as §1
# [6] = target: Fuc(a1-2)Gal(b1-4)[Fuc(a1-3)]GlcNAc(b1-2)Man(a1-3)[Fuc(a1-2)Gal(b1-4)[Fuc(a1-3)]GlcNAc(b1-2)Man(a1-6)]Man(b1-4)GlcNAc(b1-4)GlcNAc
# In short: as §1
# [7] = target: Fuc(a1-2)[Gal(a1-3)]Gal(b1-3)GlcNAc(b1-3)GalNAc
# In short: as §1
# [8] = target: Fuc(a1-2)[Gal(a1-3)]Gal(b1-4)GlcNAc(b1-2)Man(a1-3)[Fuc(a1-2)[Gal(a1-3)]Gal(b1-4)GlcNAc(b1-2)Man(a1-6)]Man(b1-4)GlcNAc(b1-4)[Fuc(a1-6)]GlcNAc
# In short: as §1
# [9] = target: Fuc(a1-2)[Gal(a1-3)]Gal(b1-4)GlcNAc(b1-3)[Fuc(a1-2)[Gal(a1-3)]Gal(b1-4)GlcNAc(b1-6)]GalNAc
# In short: as §1
# [10] = target: Fuc(a1-2)[Gal(a1-3)]Gal(b1-4)[Fuc(a1-3)]Glc
# In short: as §1
# [11] = target: Fuc(a1-2)[GalNAc(a1-3)]Gal
# In short: as §1
# [12] = target: Fuc(a1-2)[GalNAc(a1-3)]Gal(b1-3)GalNAc(a1-3)[Fuc(a1-2)]Gal(b1-4)GlcNAc
# In short: as §1
# [13] = target: Fuc(a1-2)[GalNAc(a1-3)]Gal(b1-4)Glc
# In short: as §1
# [14] = target: Fuc(a1-3)[Gal3S(b1-4)]Glc
# In short: as §1
# [15] = target: Gal(b1-3)GalNAc(a1-3)[Fuc(a1-2)]Gal(b1-4)GlcNAc
# In short: as §1
# [16] = target: Gal(b1-3)GlcNAc(b1-2)Man(a1-3)[GlcNAc(b1-4)][Gal(b1-3)GlcNAc(b1-2)Man(a1-6)]Man(b1-4)GlcNAc(b1-4)GlcNAc
# In short: as §1
# [17] = target: Gal(b1-3)GlcNAc(b1-3)Gal(b1-4)GlcNAc(b1-3)Gal(b1-4)GlcNAc(b1-2)[Gal(b1-3)GlcNAc(b1-3)Gal(b1-4)GlcNAc(b1-3)Gal(b1-4)GlcNAc(b1-6)]Man(a1-6)[Gal(b1-3)GlcNAc(b1-3)Gal(b1-4)GlcNAc(b1-3)Gal(b1-4)GlcNAc(b1-2)Man(a1-3)]Man(b1-4)GlcNAc(b1-4)[Fuc(a1-6)]GlcNAc
# In short: as §1
# [18] = target: Gal(b1-3)GlcNAc(b1-3)Gal(b1-4)[Fuc(a1-3)]GlcNAc
# In short: as §1
# [19] = target: Gal(b1-3)[Fuc(a1-4)]GlcNAc(b1-2)Man
# In short: as §1
# [20] = target: Gal(b1-4)GalNAc(b1-3)[Fuc(a1-2)]Gal(b1-4)GlcNAc
# In short: as §1
# [21] = target: Gal(b1-4)GlcNAc(b1-2)Man(a1-3)[Gal(b1-4)GlcNAc(b1-2)Man(a1-6)]Man(b1-4)GlcNAc(b1-4)GlcNAc
# In short: as §1
# [22] = target: Gal(b1-4)GlcNAc(b1-2)Man(a1-6)[Man(a1-3)]Man(b1-4)GlcNAc(b1-4)GlcNAc
# In short: as §1
# [23] = target: Gal(b1-4)GlcNAc(b1-2)[Gal(b1-4)GlcNAc(b1-4)]Man(a1-3)[Gal(b1-4)GlcNAc(b1-2)Man(a1-6)]Man(b1-4)GlcNAc(b1-4)GlcNAc
# In short: as §1
# [24] = target: Gal(b1-4)GlcNAc(b1-2)[Gal(b1-4)GlcNAc(b1-4)]Man(a1-3)[Gal(b1-4)GlcNAc(b1-2)[Gal(b1-4)GlcNAc(b1-6)]Man(a1-6)]Man(b1-4)GlcNAc(b1-4)GlcNAc
# In short: as §1
# [25] = target: Gal(b1-4)GlcNAc(b1-2)[Gal(b1-4)GlcNAc(b1-4)]Man(a1-3)[GlcNAc(b1-4)][Gal(b1-4)GlcNAc(b1-2)Man(a1-6)]Man(b1-4)GlcNAc(b1-4)GlcNAc
# In short: as §1
# [26] = target: Gal(b1-4)GlcNAc(b1-3)Gal(b1-3)GalNAc
# In short: as §1
# [27] = target: Gal(b1-4)GlcNAc(b1-3)Gal(b1-4)GlcNAc(b1-2)Man(a1-3)[Gal(b1-4)GlcNAc(b1-3)Gal(b1-4)GlcNAc(b1-2)Man(a1-6)]Man(b1-4)GlcNAc(b1-4)[Fuc(a1-6)]GlcNAc
# In short: as §1
# [28] = target: Gal(b1-4)GlcNAc(b1-3)Gal(b1-4)GlcNAc(b1-3)Gal(b1-4)GlcNAc(b1-3)Gal(b1-4)GlcNAc(b1-2)[Gal(b1-4)GlcNAc(b1-3)Gal(b1-4)GlcNAc(b1-3)Gal(b1-4)GlcNAc(b1-3)Gal(b1-4)GlcNAc(b1-6)]Man(a1-6)[Gal(b1-4)GlcNAc(b1-3)Gal(b1-4)GlcNAc(b1-3)Gal(b1-4)GlcNAc(b1-3)Gal(b1-4)GlcNAc(b1-2)Man(a1-3)]Man(b1-4)GlcNAc(b1-4)[Fuc(a1-6)]GlcNAc
# In short: as §1
# [29] = target: Gal(b1-4)GlcNAc(b1-6)Gal(b1-4)GlcNAc
# In short: as §1
# [30] = target: Gal3S(b1-3)GalNAc
# In short: as §1
binder,measurement,setting,value
B1,glycan array binding signal (z-score),[1],-0.19
same,glycan array binding signal (z-score),[2],1.41
same,glycan array binding signal (z-score),[3],-0.362
same,glycan array binding signal (z-score),[4],2.44
same,glycan array binding signal (z-score),[5],3.01
same,glycan array binding signal (z-score),[6],2.48
same,glycan array binding signal (z-score),[7],2.18
same,glycan array binding signal (z-score),[8],3.01
same,glycan array binding signal (z-score),[9],0.353
same,glycan array binding signal (z-score),[10],-0.047
same,glycan array binding signal (z-score),[11],-0.514
same,glycan array binding signal (z-score),[12],0.065
same,glycan array binding signal (z-score),[13],0.017
same,glycan array binding signal (z-score),[14],0.119
same,glycan array binding signal (z-score),[15],-0.653
same,glycan array binding signal (z-score),[16],1.05
same,glycan array binding signal (z-score),[17],2.69
same,glycan array binding signal (z-score),[18],-0.364
same,glycan array binding signal (z-score),[19],2.33
same,glycan array binding signal (z-score),[20],0.699
same,glycan array binding signal (z-score),[21],-0.067
same,glycan array binding signal (z-score),[22],0.098
same,glycan array binding signal (z-score),[23],-0.087
same,glycan array binding signal (z-score),[24],0.251
same,glycan array binding signal (z-score),[25],0.797
same,glycan array binding signal (z-score),[26],-0.714
same,glycan array binding signal (z-score),[27],8.23
same,glycan array binding signal (z-score),[28],1.44
same,glycan array binding signal (z-score),[29],-0.551
same,glycan array binding signal (z-score),[30],-0.392
